Assay results published in publication PMC10726135, “HNF4α isoforms regulate the circadian balance between carbohydrate and lipid metabolism in the liver”.
The full ranking holds about 18,000 sequences; the median of “log2 normalized intensity” is about 0.39, and the highest 2% start at about 6.6. Shown is part of a subset that was picked to be rich in the highest values.

target: T1, HNF4alpha2 (COS-7 nuclear extract) (Homo sapiens, UniProt P41235 1-474); assay: protein-binding microarray; COS-7 nuclear extract on double-stranded Agilent 4x180k PBM; binding buffer, salt, pH and temperature not given in the material; high values mean tight binding; conditions: chain copies: 2; label: 3' end of strand 1 on the slide; dsDNA, one strand shown
T1 sequence: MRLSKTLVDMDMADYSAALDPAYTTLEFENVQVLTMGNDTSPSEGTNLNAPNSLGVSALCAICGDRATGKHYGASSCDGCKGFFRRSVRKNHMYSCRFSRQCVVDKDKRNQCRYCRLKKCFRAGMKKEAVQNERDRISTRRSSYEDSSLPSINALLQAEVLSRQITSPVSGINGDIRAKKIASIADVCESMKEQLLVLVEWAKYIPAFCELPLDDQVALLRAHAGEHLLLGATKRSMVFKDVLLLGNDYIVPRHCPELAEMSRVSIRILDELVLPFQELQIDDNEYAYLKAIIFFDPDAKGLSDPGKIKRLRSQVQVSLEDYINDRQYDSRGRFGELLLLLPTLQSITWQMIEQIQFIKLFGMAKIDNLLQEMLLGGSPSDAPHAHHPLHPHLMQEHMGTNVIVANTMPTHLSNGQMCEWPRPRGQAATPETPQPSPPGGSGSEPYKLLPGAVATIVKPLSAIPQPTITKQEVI
In short: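 Nuclear extracts of COS-7 cells transiently transfected with a human HNF4α isoform were applied to a custom Agilent SurePrint G3 4x180k array bearing ~44,000 double-stranded ~60-nt test sequences, each in quadruplicate. The bound protein was imaged on an Agilent G2565CA scanner at 2-µm resolution. Binding signal is the normalized, background-corrected gProcessedSignal from Agilent software.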

Row | Sequence | binding signal [log2 normalized intensity]
1 | ATTCCAAGAAGAGCCAATAGTACACATCAAGCCTAGGGAGATTAGAGTATCGGTCGA | -0.572
2 | ATTGTGATTCCTGTGATACCTTCTTTGCCTGCCTAGGGAGATTAGAGTATCGGTCGA | 1.13
3 | TGCCCCTTCACATATTTTGAAAGAAAGAGAGCCTAGGGAGATTAGAGTATCGGTCGA | 1.68
4 | GTCACCCTCCCCGCCACCCCCCAGAGGGCCGCCTAGGGAGATTAGAGTATCGGTCGA | 6.08
5 | TGGACTTTGCACTAAAAGCCATGAGAAGGTGCCTAGGGAGATTAGAGTATCGGTCGA | 4.84
6 | AGGTGACCTTTGCTCCGGTTCCCAATAAGTGCCTAGGGAGATTAGAGTATCGGTCGA | 5.06
7 | GACAGCTGGGCCCTGCCTGACCTGCCCTTTGCCTAGGGAGATTAGAGTATCGGTCGA | 4.42
8 | CTCTAACCACTTTGAAATAGTGACCTCTGCGCCTAGGGAGATTAGAGTATCGGTCGA | 4.36
9 | CAAACAGACCTCCCCCAACTTACTTAGTGGGCCTAGGGAGATTAGAGTATCGGTCGA | 1.85
10 | CCTTGCCCCACCCCCCACCCCAGAAGTATGGCCTAGGGAGATTAGAGTATCGGTCGA | 6.2
11 | TCCAGCATTCTTTTCCCCATACCAGGCAGTGCCTAGGGAGATTAGAGTATCGGTCGA | 2.37
12 | CCTTGGCTGTGTGACTCACCTTTGCTCTGAGCCTAGGGAGATTAGAGTATCGGTCGA | 3.71
13 | ATGCTAAAGTCTACATTCTAGATGACCCCTGCCTAGGGAGATTAGAGTATCGGTCGA | 5.66
14 | TGATCCATTCTACCCCTGTGGTTGACCTTTGCCTAGGGAGATTAGAGTATCGGTCGA | 7.8
15 | TAGCCAGACCTGTTCCTCTGCCCCTCATCGGCCTAGGGAGATTAGAGTATCGGTCGA | 1.7
16 | GTGGCTACCTGTGCAGATATTTAACCTTTGGCCTAGGGAGATTAGAGTATCGGTCGA | 4.11
17 | AGGGTGTTGTGGAATGTGCTTGGACCTGCTGCCTAGGGAGATTAGAGTATCGGTCGA | 1.99
18 | GTGCTGACCTCCTGTCTCATCCTGTGACCAGCCTAGGGAGATTAGAGTATCGGTCGA | 1.42
19 | TGTTTTTTGCCCTTTGTACCCACACACACCGCCTAGGGAGATTAGAGTATCGGTCGA | 6.48
20 | AGGCTGTCAGAGTGCTGCATGCAAAAAGGCGCCTAGGGAGATTAGAGTATCGGTCGA | -0.743
21 | GTCAAGCAATGATCTTCATGAACTTCTGTCGCCTAGGGAGATTAGAGTATCGGTCGA | 1.26
22 | ATGCCAGATGACCTTTGCCCTTGACTTTTTGCCTAGGGAGATTAGAGTATCGGTCGA | 8.55
23 | TGTAACTAACAACTGACCTTGCAGGCCAGGGCCTAGGGAGATTAGAGTATCGGTCGA | -0.838

Row | Sequence | binding signal [log2 normalized intensity]
24 | GCTCAGCTGGTTGCCCCTTTGACCCTCGGGGCCTAGGGAGATTAGAGTATCGGTCGA | 6.11
25 | TCTGTATGTCTAAGGTTTCTCAGCCCCATCGCCTAGGGAGATTAGAGTATCGGTCGA | 4.27
26 | TTCCCTTGGAATGCCAGATGACCTTTGCCCGCCTAGGGAGATTAGAGTATCGGTCGA | 9.88
27 | TCCAGTGGACATTGGCCCTTTGACCTTTAAGCCTAGGGAGATTAGAGTATCGGTCGA | 7.47
28 | CCCCGCCTTGGCCTCCCGGAGAGGCCCCGCGCCTAGGGAGATTAGAGTATCGGTCGA | 2.49
29 | ACACAATATTATGTTTTGTTATCTGTGCCAGCCTAGGGAGATTAGAGTATCGGTCGA | 1.17
30 | AGGTTAAGACTTTGAATCAGTAAATATTTGGCCTAGGGAGATTAGAGTATCGGTCGA | 0.901
31 | GGTGTGAGAGGGCAAAGGTCACAGCATTAGGCCTAGGGAGATTAGAGTATCGGTCGA | 6.76
32 | TGCAGCAAAACTTTAGGACTTTGAACCTTGGCCTAGGGAGATTAGAGTATCGGTCGA | 8.63
33 | TGAACAATTGATTTATAGCCTTTTTGCCCAGCCTAGGGAGATTAGAGTATCGGTCGA | 1.29
34 | AGATTACTTCAAGGCTGGAGTTCACTCCCAGCCTAGGGAGATTAGAGTATCGGTCGA | -0.354
35 | CTGGAGTCCAAAGGTCAGCAAGCCTGGAGTGCCTAGGGAGATTAGAGTATCGGTCGA | 6.88
36 | AGTTTGACTCCAAAGGGCTGGAGACTGAGTGCCTAGGGAGATTAGAGTATCGGTCGA | -0.509
37 | CTCTCCCTCCTCTCTGAGCAGTCAAACTGGGCCTAGGGAGATTAGAGTATCGGTCGA | 1.96
38 | TGCCCTTTGCCTGGTGATCTTTGTTAGACCGCCTAGGGAGATTAGAGTATCGGTCGA | 2.7
39 | GAGTGTCCTGCCCCCTGGAGGAGTGAGGGAGCCTAGGGAGATTAGAGTATCGGTCGA | 1.34
40 | CTGCTTTTGGAATTTGACCTCATTTGCTCCGCCTAGGGAGATTAGAGTATCGGTCGA | 5.7
41 | AGTCCAAAGGTCAGCCGGGGAAGGTGCAGGGCCTAGGGAGATTAGAGTATCGGTCGA | 5
42 | AATTGACCTTTGATCACTCATGGGCAAGATGCCTAGGGAGATTAGAGTATCGGTCGA | 5.65
43 | CTCATGTGGTCCTAAAATTGACCTTTGATCGCCTAGGGAGATTAGAGTATCGGTCGA | 10.5
44 | TTGTTTAGGTACAAAGTCCATTGGAAGCCAGCCTAGGGAGATTAGAGTATCGGTCGA | 5.82
45 | TCTTTGATTAGGAAAGGGAACTCCCTGACCGCCTAGGGAGATTAGAGTATCGGTCGA | -0.639
46 | CTGTCGTCCCAGGGCAAAGGTCACCAGCTAGCCTAGGGAGATTAGAGTATCGGTCGA | 6.66
